Here are results for 11 compounds from PubChem BioAssay (NCI).

Common to all, as to experiment: NCI-60 one-dose screen, 48 h (100 = growth as untreated, 0 = no growth, -100 = all killed)
Holding throughout (settings): 10 µM unless noted

For assay [1], the system named is HCT-15 colon.
The test system of assay [2] is HT29 colon.
Assay [3] deals with SNB-75 CNS.
For assay [4], the system named is SNB-19 CNS.
In assay [5] the test system is U251 CNS.
For assay [6], the system named is PC-3 prostate.
In assay [7] the test system is SK-MEL-5 melanoma.
Assay [8] deals with UACC-62 melanoma.
The subject of assay [9] is LOX IMVI melanoma.
In assay [10] the test system is SK-MEL-28 melanoma.

This is part of a sample that, as a whole, favours compounds with a hit. Of some 83,000 tested, about 20% had one in any assay.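 A percent growth of 40 corresponds to 60% growth inhibition; 0 means no net growth; -100 means all cells died. Active threshold: below 10.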 Values without a mark were called inactive. The source made the active and inactive calls.

In the case of `COc1ccc(-c2nc(-c3nc4ccc(F)cc4[nH]3)cc3c2[nH]c2ccccc23)cc1`, the growth in assay [1] is 36.1%; in [2], 32.8%; in assay [3], 60.8%; in assay [4], 62.3%; in assay [5] it was 29.4%; in assay [6], 27.6%. Besides, the growth is 51.1% in [7], 41.4% in assay [8], 29.5% in assay [9] and 57.4% in assay [10].

Regarding `CCCCCCCCCCC/C=C\C[C@H](O)C/C=C1/C(=O)C=C[C@@H]1C/C=C\CCCC(=O)OC`, the growth in [1] is -43% (active); in assay [2] it was -22.5% (active); in assay [3], -4.49% (active); in assay [4], 18.2%; in [5], -69% (active); in assay [6] it was -20% (active). Also, the growth in assay [7] is -85.3% (active); in [8], -39.9% (active); in assay [9] it was -92.4% (active); in [10] it was -20.4% (active).

On to `Cc1ccnc2nc(C(=O)OCC(=O)Nc3ccc(-c4ccccc4)cc3)nn12`, for which the growth in assay [1] is 105%; in assay [2] it was 108%; in assay [3], 95%; in assay [4], 103%; in assay [5], 101%; in assay [6] it was 102%. Also, the growth in [7] was 105%; in assay [8] it was 116%; in [9] it was 99%; in assay [10], 110%.

Consider `COc1ccc(C(=O)/C=C/c2cc(C(=O)c3cc(OC)c(OC)c(OC)c3)ccc2OC)cc1`, for which the growth was 29.2% in assay [1]; 27.7% in assay [2]; 66.7% in assay [3]; 53.6% in assay [4]; 52.4% in assay [5]; 44.5% in [6]. For the same compound, the growth was 54.4% in [7], 33.1% in assay [8], 27.4% in [9] and 35.1% in assay [10].

Regarding `COc1cc(/C=C2\CCCC3=C2NC(C)=NC3c2cc(OC)c(OC)c(OC)c2)cc(OC)c1OC` (stereo not given), the growth is 4.23% (active) in [1]; 7.9% (active) in assay [2]; 21.9% in assay [3]; 61.2% in assay [4]; 9.77% (active) in assay [5]; 42.7% in assay [6]. For the same compound, the growth in assay [7] is 19.1%; in assay [8], 9.03% (active); in assay [9], -41.2% (active); in assay [10], 31.9%.

Consider `COc1cc(/C=C2\C=C(c3ccc(F)cc3)N(Cc3ccccc3)C2=O)cc(OC)c1OC`, for which the growth in assay [1] is 53.6%; in [2] it was 78.9%; in [3] it was 70.8%; in [4], 79%; in assay [5], 48.8%; in assay [6], 32.7%. Moreover, the growth in [7] was 36.1%; in assay [8], 71.6%; in assay [9], 65.3%; in [10] it was 94.2%.

Consider `O=c1[nH]c2ccccc2cc1-c1nnc(Cc2ccccc2)o1`, for which the growth was 49% in assay [1]; 57.9% in assay [2]; 69.3% in assay [3]; 86% in [4]; 72.4% in assay [5]; 65.5% in assay [6]. In addition, the growth in assay [7] was 56.8%; in [8], 47.9%; in assay [9], 35%; in assay [10] it was 101%.

Take `CN(C)C/C=C/C(=O)Nc1cc2c(Nc3ccc(F)c(Cl)c3F)ncnc2cc1OCCOC(F)F`: the growth was 9.17% (active) in assay [1]; 2.75% (active) in [2]; -19.4% (active) in assay [3]; 36.6% in [4]; 27.9% in assay [5]; 11% in assay [6]. Also, the growth in [7] was 37.5%; in assay [8], 28.9%; in assay [9] it was 15.3%; in [10], 49.4%.

Regarding `COc1cccc(/C=C/C(=O)c2sc(Nc3ccc(O)cc3)nc2C)c1`, the growth is 83.7% in [1]; 82% in [2]; 84.1% in [3]; 95.1% in assay [4]; 89.6% in [5]; 85.9% in assay [6]. Moreover, the growth was 95.4% in assay [7], 94.4% in [8], 87.5% in assay [9] and 102% in [10].

With `COc1cc(OC)c(C(=O)/C=C/c2cccc(C(F)(F)F)c2)c(OC)c1`, the growth was 6.82% (active) in assay [1]; 3.81% (active) in assay [2]; 19.2% in assay [3]; 14.2% in [4]; 9.44% (active) in [5]; 41.9% in assay [6]. The growth in [7] was 13.2%; in assay [8], -12.1% (active); in assay [9] it was -16.7% (active); in assay [10], 39.1%.

`CCCOC(=O)C1(O)CCCC1`: the growth in assay [1] is 93.9%; in [2], 96.3%; in assay [3], 80.9%; in [4], 108%; in [5], 104%; in assay [6] it was 96.9%. Besides, the growth in [7] was 99.4%; in assay [8], 105%; in [9], 108%; in assay [10], 99.2%.
